PLK1 PBD block: blocks phosphopeptide binding to human PLK1 polo-box domain; P53350; Plk1 PBD binding of FITC phosphopeptide, fluorescence polarization; Potency, µM, most hits filed as inhibitors; hit rate 2.8% among 360,000; further: series mostly up to about 57 µM; nearly all actives have a fitted effect of over 65% in size
BAZ2B block: blocks human BAZ2B; Q9UIF8; AlphaScreen BAZ2B-H3K14Ac peptide displacement; Potency, µM (titrated, usually from 114 µM), hits mostly inhibitors; hit rate 4.4% among 360,000; AID 504333; further: nearly all actives have a fitted effect of over 60% in size
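AlphaScreen displacement: compounds (up to 110uM) incubated 30 min at room temperature with a preformed 50 nM BAZ2B/50 nM biotinylated H3K14Ac peptide complex in PBS pH 7.4 with Tween-20. Donor and acceptor beads at 10 ug/mL final added, 20 min light-protected before reading.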
HP1b chromo inh: blocks HP1-beta chromodomain binding to methylated histone tails | P83916 | AlphaScreen HP1-beta / biotin-H3K9me3 peptide binding | Potency, µM (top dose mostly 114 µM), hits mostly inhibitors | hit rate 0.56% among 390,000; further: nearly all actives have a fitted effect of over 70% in size
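HP1-beta protein (50 nM final) preincubated 30 min at room temperature with biotinylated H3(1-18)K9me3 peptide (50 nM) in PBS pH 7.4, 0.01% Tween-20, then compound added for 30 min. AlphaScreen streptavidin donor/nickel chelate acceptor beads (10 ug/mL final), 30 min dark, luminescence read.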
G9a block: blocks human histone lysine methyltransferase G9a; Q96KQ7; G9a H3K9 monomethylation, AlphaScreen, 2 h; Potency, µM (doses to about 102 µM), usual class: inhibitors; hit rate 8.8% among 350,000; further: nearly all actives have a fitted effect of over 75% in size
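Enzyme 20 nM + cpd, 15 min RT; add b-H3K9 pep 500 nM / SAM 20 uM; 2 h RT; anti-H3K9me1 Ab 0.5 ug/mL + SA donor / anti-rabbit acceptor beads 20 ug/mL each, 10 min; AlphaScreen read.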
JMJD2A Tudor: inhibitors of human JMJD2A Tudor domain | Potency, µM (titrated, usually from 114 µM), usual class: inhibitors | hit rate 4.4% among 390,000 | AlphaScreen JMJD2A-Tudor / H3K4me3 peptide binding; further: nearly all actives have a fitted effect of over 50% in size
ALOX12 inh: blocks human arachidonate 12S-lipoxygenase. P18054. purified 12hLO, xylenol orange hydroperoxide absorbance. Potency, µM (doses to about 108 µM), most hits filed as inhibitors. hit rate 1.1% among 580,000. AID 1671190
Target sequence (P18054 whole entry, looked up): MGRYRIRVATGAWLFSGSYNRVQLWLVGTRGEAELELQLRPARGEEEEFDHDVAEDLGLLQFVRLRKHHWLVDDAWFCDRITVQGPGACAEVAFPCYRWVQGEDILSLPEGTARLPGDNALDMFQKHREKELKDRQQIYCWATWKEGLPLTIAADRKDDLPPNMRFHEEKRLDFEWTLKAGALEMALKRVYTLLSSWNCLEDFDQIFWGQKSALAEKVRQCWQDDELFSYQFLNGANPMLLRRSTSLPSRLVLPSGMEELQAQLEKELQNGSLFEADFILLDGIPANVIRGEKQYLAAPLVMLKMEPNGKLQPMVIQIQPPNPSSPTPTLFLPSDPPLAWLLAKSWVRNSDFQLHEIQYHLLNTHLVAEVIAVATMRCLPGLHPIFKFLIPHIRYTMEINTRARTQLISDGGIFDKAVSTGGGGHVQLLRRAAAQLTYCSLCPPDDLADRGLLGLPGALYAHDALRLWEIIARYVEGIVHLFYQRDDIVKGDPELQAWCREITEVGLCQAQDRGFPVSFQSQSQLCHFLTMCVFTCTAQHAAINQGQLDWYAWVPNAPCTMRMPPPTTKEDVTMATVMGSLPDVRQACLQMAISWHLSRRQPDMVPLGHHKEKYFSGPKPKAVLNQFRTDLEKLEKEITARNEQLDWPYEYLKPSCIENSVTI
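Hydroperoxide product was detected by ferrous iron/xylenol orange as the 573 to 405 nm absorbance ratio. Arachidonic acid at 40 uM (final) was turned over for 30 min at room temperature by 150 nM human 12hLO, pH 7.0 Hepes buffer, after 15 min compound preincubation.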
A number is an active result; [ ] = another dose, or the depositor's remark. Most compounds without a hit are left out; they make up all but 9% or so of the library. The call rests on the fitted dose curve; in most records, active means well fitted curve in the direction sought with a large enough effect; inconclusive means small, poorly fitted or top-dose-only effect, or another doubt; inactive means no such curve, though single readings can be large; an effect the other way counts as inactive or inconclusive.

Screening COc1cccc2cc(/C(=N/O)c3ccc(Br)cc3)oc12 returned PLK1 PBD block inactive, BAZ2B block inactive, HP1b chromo inh inactive, G9a block inactive, JMJD2A Tudor inactive and ALOX12 inh inactive.
Screening O=C(Cn1cc(COc2ccccc2C(F)(F)F)nn1)c1ccc(O)cc1 returned PLK1 PBD block 21µM, HP1b chromo inh inactive, JMJD2A Tudor 45µM and ALOX12 inh inactive.
Cc1[nH]c2ccccc2c1Cc1n[nH]c(=S)n1C was read as PLK1 PBD block inactive, BAZ2B block inactive, HP1b chromo inh inactive, G9a block 2µM, JMJD2A Tudor 6.3µM and ALOX12 inh inactive.
For COC(=O)C(C)N1C(=O)S/C(=C/c2cccs2)C1=O (stereo not drawn) the results were ALOX12 inh inactive.
`CCc1ccc2[nH]c(O)c(N=NC3=NC(=O)CS3)c2c1` gave PLK1 PBD block inactive, BAZ2B block 40µM, HP1b chromo inh inactive, G9a block inconclusive, JMJD2A Tudor inactive[11.4 µM] and ALOX12 inh inactive.
Screening Cc1[nH]c2ccccc2c1C(=O)COC(=O)C1CC(=O)N(Cc2ccco2)C1 (stereo not drawn) returned PLK1 PBD block inactive, BAZ2B block inactive, HP1b chromo inh inactive, G9a block inconclusive, JMJD2A Tudor inactive and ALOX12 inh inactive.
Oc1ccccc1-c1cncn1Cc1ccccc1 was read as PLK1 PBD block inactive, BAZ2B block inactive, HP1b chromo inh inactive, G9a block inactive, JMJD2A Tudor inactive and ALOX12 inh inactive.
For COc1ccc(/C(O)=C2/C(=O)C(=O)N(CC3CCCO3)C2c2cccc(O)c2)cc1 (stereo not drawn) the results were PLK1 PBD block inactive, BAZ2B block inactive, HP1b chromo inh inactive, G9a block inconclusive, JMJD2A Tudor 50µM and ALOX12 inh inactive.
Screening Cc1cc(C)cc(N2Cc3ccccc3C2)c1 returned PLK1 PBD block inactive, BAZ2B block inactive, HP1b chromo inh inactive, G9a block 10µM, JMJD2A Tudor inactive and ALOX12 inh inactive.
`CC(C)c1noc([C@@H]2C[C@H]3C(=O)NCCCCCCN(C(=O)c4ccsc4)[C@H]3C2)n1` gave ALOX12 inh inactive.
For CCOc1ccc(NC(=O)COc2ccc(-n3cnnn3)cc2)cc1 the results were PLK1 PBD block inactive, BAZ2B block inactive, HP1b chromo inh inactive, G9a block inactive[12.7 µM], JMJD2A Tudor inactive and ALOX12 inh inactive.
Screening O=C(NCc1cccnc1)Nc1ccc(Br)cc1 returned PLK1 PBD block inactive, BAZ2B block inactive, HP1b chromo inh inactive, G9a block inactive, JMJD2A Tudor inactive and ALOX12 inh inactive.
N#Cc1c(N)oc(-c2ccco2)c1-c1ccco1 was read as PLK1 PBD block inactive, BAZ2B block inconclusive, HP1b chromo inh inactive, G9a block 44.7µM, JMJD2A Tudor inconclusive and ALOX12 inh inconclusive.
`O=C(CN1C(=O)/C(=C/c2ccccc2F)SC1=S)NC1C=CS(=O)(=O)C1` (stereo not drawn) gave PLK1 PBD block inactive, BAZ2B block inactive, HP1b chromo inh inactive, JMJD2A Tudor inactive and ALOX12 inh inactive.
Cc1cc(OCC(=O)N2CCCCCC2)ccc1[N+](=O)[O-] was read as PLK1 PBD block inactive, BAZ2B block inactive, HP1b chromo inh inactive, G9a block inactive, JMJD2A Tudor inactive and ALOX12 inh inactive.
O=C(Nc1ccc(CN2CCCCC2)cc1)c1c(F)c(F)c(F)c(F)c1F was read as PLK1 PBD block inactive, BAZ2B block inactive, HP1b chromo inh inactive, G9a block inactive[12.7 µM], JMJD2A Tudor inactive and ALOX12 inh inactive.
CCC(=O)c1ccc(OCCSc2ncccn2)cc1 was read as PLK1 PBD block 26.7µM, BAZ2B block inactive, HP1b chromo inh inactive, G9a block inactive, JMJD2A Tudor inactive[11.4 µM] and ALOX12 inh inactive.
`CCCS(=O)(=O)N1CCN(CCCc2ccccc2)CC1` gave PLK1 PBD block inactive, BAZ2B block 79µM, HP1b chromo inh inconclusive, G9a block 10µM, JMJD2A Tudor 5.6µM and ALOX12 inh inconclusive.
Screening Cc1cc(CNC(=O)[C@H](C)[C@@H]2C[C@@]2(C)[C@@H](NC(=O)OCc2ccccc2)c2ccccc2)nn1C returned PLK1 PBD block inactive, BAZ2B block inactive, HP1b chromo inh inactive, G9a block 56µM, JMJD2A Tudor inactive and ALOX12 inh inactive.
Screening COC(=O)c1sc2ccccc2c1N returned PLK1 PBD block 27µM, BAZ2B block inactive, HP1b chromo inh inactive, G9a block inconclusive, JMJD2A Tudor inactive and ALOX12 inh 35µM.
For COc1ccccc1/C=N/n1cnnc1 the results were PLK1 PBD block inactive, BAZ2B block inactive, HP1b chromo inh inactive, G9a block inconclusive, JMJD2A Tudor inactive and ALOX12 inh inactive.
`O=C(CCC(=O)c1cccs1)OCc1nnc(-c2ccccc2)o1` gave PLK1 PBD block 27µM, BAZ2B block inactive, HP1b chromo inh inconclusive, G9a block inactive[12.7 µM], JMJD2A Tudor 50µM and ALOX12 inh inactive.
Screening O=C(c1ccc(Cl)c([N+](=O)[O-])c1)N1CCCc2ccccc21 returned PLK1 PBD block inactive, BAZ2B block inconclusive, HP1b chromo inh inactive, G9a block inconclusive, JMJD2A Tudor inactive and ALOX12 inh inactive.
`Cc1cc2nc(C3CCCN(C(=S)Nc4ccccc4)C3)[nH]c2cc1C` (stereo not drawn) gave PLK1 PBD block inactive, BAZ2B block inactive, HP1b chromo inh inactive, G9a block inactive[0.501 µM], JMJD2A Tudor inactive and ALOX12 inh inactive.
Cc1ccc(OC(=O)c2ccc3nc(C)sc3c2)cc1 was read as PLK1 PBD block 18.9µM, BAZ2B block inactive, HP1b chromo inh inactive, G9a block inactive, JMJD2A Tudor inactive and ALOX12 inh inactive.
Screening O=C1CC(N2CCN(c3ccccn3)CC2)C(=O)N1c1ccc(Cl)cc1 (stereo not drawn) returned PLK1 PBD block inactive, BAZ2B block inactive, HP1b chromo inh inactive, JMJD2A Tudor inactive and ALOX12 inh inactive.
For N#Cc1ccccc1NC(=O)CSc1ccc([N+](=O)[O-])cn1 the results were PLK1 PBD block inactive, BAZ2B block inactive, HP1b chromo inh inactive, G9a block 50µM, JMJD2A Tudor inactive and ALOX12 inh inactive.
COc1ccc(N=Nc2c(C)[nH]c3ccccc23)cc1 was read as PLK1 PBD block inactive, HP1b chromo inh inconclusive, JMJD2A Tudor 50.1µM and ALOX12 inh inconclusive.
Screening CCn1c2ccccc2c2cc(CNCC3CCNCC3)ccc21 returned ALOX12 inh inactive.

High-throughput results as filed in PubChem.
